Our source for the residual bioluminescent signal values is the supplement of paper PMC11628255, “Interference of metal ions on the bioluminescent signal of firefly, Renilla, and NanoLuc luciferases in high-throughput screening assays” (Frontiers in Chemistry, 2024).

± gives the standard deviation of the averaged measurements.

Test [1] concerns Renilla luciferase (RLuc). Nature of the test: residual bioluminescent signal relative to negative (DMSO) control; higher = less interference (more residual luciferase signal). Put shortly:
(§1)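 In triplicate wells of 384-well plates, each metal salt (0.01, 1 and 5 mM final, prepared in water) was pre-incubated with purified firefly, NanoLuc or Renilla luciferase for 10 min at room temperature in either screening or HEPES buffer. Readings of luminescence were taken 10 min after the substrate went in. The residual signal for a well is its luminescence relative to the mean of vehicle-only wells on the same plate, as a percentage.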

Test [2] has as its system NanoLuc luciferase (NLuc). The description is as above. Put shortly: as §1
[3] abbreviates: metal salt concentration 0.01 mM, HEPES conditions (100 mM HEPES, 0.05% BSA, 0.3 M sodium ascorbate, pH 7.5).
Where [4] appears, read: metal salt concentration 0.01 mM, screening conditions (50 mM Tris-HCl, […] KH2PO4, […] NaCl, 0.25 mM EDTA, 0.1% BSA, 0.3 M sodium ascorbate, pH 7.4).
[5] abbreviates: metal salt concentration 1 mM, HEPES conditions (100 mM HEPES, 0.05% BSA, 0.3 M sodium ascorbate, pH 7.5).
[6] abbreviates: metal salt concentration 1 mM, screening conditions (50 mM Tris-HCl, […] KH2PO4, […] NaCl, 0.25 mM EDTA, 0.1% BSA, 0.3 M sodium ascorbate, pH 7.4).
[7] abbreviates: metal salt concentration 5 mM, HEPES conditions (100 mM HEPES, 0.05% BSA, 0.3 M sodium ascorbate, pH 7.5).
Where [8] appears, read: metal salt concentration 5 mM, screening conditions (50 mM Tris-HCl, […] KH2PO4, […] NaCl, 0.25 mM EDTA, 0.1% BSA, 0.3 M sodium ascorbate, pH 7.4).
Setting [9] is: metal salt concentration 0.01 mM, HEPES conditions (100 mM HEPES, 0.1% BSA, pH 7.5).
Setting [10] is: metal salt concentration 0.01 mM, screening conditions (PBS, 0.1% BSA, pH 7.4).
The mark [11] stands for this setting: metal salt concentration 1 mM, HEPES conditions (100 mM HEPES, 0.1% BSA, pH 7.5).
[12] abbreviates: metal salt concentration 1 mM, screening conditions (PBS, 0.1% BSA, pH 7.4).
[13] abbreviates: metal salt concentration 5 mM, HEPES conditions (100 mM HEPES, 0.1% BSA, pH 7.5).
The mark [14] stands for this setting: metal salt concentration 5 mM, screening conditions (PBS, 0.1% BSA, pH 7.4).

On to `[Cl][Sn][Cl]` [tin(II) chloride], for which the residual bioluminescent signal in test [1] (setting [3]) worked out at 103 ± 4.7%; in test [1] (setting [4]) it was 96.3 ± 7.4%; in test [1] (setting [5]), 103 ± 11%; in test [1] (setting [6]), 95.3 ± 12%; in test [1] (setting [7]) it was 92.9 ± 2.4%; in test [1] (setting [8]) it was 11.3 ± 2.3%.
Regarding `O=[N+]([O-])[O-].O=[N+]([O-])[O-].[Ni+2]` [nickel(II) nitrate], the residual bioluminescent signal in test [2] (setting [9]) is 89 ± 2%; in test [2] (setting [10]), 94.5 ± 3.8%; in test [2] (setting [11]), 87.6 ± 4.2%; in test [2] (setting [12]), 91.4 ± 1.8%; in test [2] (setting [13]), 89.9 ± 2.2%; in test [2] (setting [14]), 78.1 ± 3.4%. Moreover, the residual bioluminescent signal in test [1] (setting [3]) came out at 82.5 ± 12%; in test [1] (setting [4]), 99.08 ± 0.95%; in test [1] (setting [5]), 57.9 ± 4.5%; in test [1] (setting [6]) it was 79.3 ± 3.2%; in test [1] (setting [7]) it was 22.4 ± 2.8%; in test [1] (setting [8]), 52.7 ± 11%.
Regarding `O=[N+]([O-])[O-].O=[N+]([O-])[O-].[Cd+2]` [cadmium nitrate], the residual bioluminescent signal in test [2] (setting [9]) worked out at 93.8 ± 1.4%; in test [2] (setting [10]), 98.2 ± 1.1%; in test [2] (setting [11]) it was 74.64 ± 0.51%; in test [2] (setting [12]), 62.1 ± 7.8%; in test [2] (setting [13]) it was 84.1 ± 2.6%; in test [2] (setting [14]), 22.1 ± 1.6%. The residual bioluminescent signal in test [1] (setting [3]) was 100 ± 15%; in test [1] (setting [4]), 102 ± 9.5%; in test [1] (setting [5]), 11.8 ± 0.97%; in test [1] (setting [6]), 45.6 ± 6.1%; in test [1] (setting [7]) it was 1.41 ± 0.32%; in test [1] (setting [8]), 12.2 ± 3.1%.
For the compound `O=[N+]([O-])[O-].[K+]` [potassium nitrate], the residual bioluminescent signal in test [1] (setting [3]) came to 110 ± 7.7%; in test [1] (setting [4]), 101 ± 7.9%; in test [1] (setting [5]), 104 ± 1.4%; in test [1] (setting [6]), 108 ± 11%; in test [1] (setting [7]), 109 ± 5.3%; in test [1] (setting [8]), 102 ± 3.8%.
`O=[N+]([O-])[O-].O=[N+]([O-])[O-].O=[N+]([O-])[O-].[Ga+3]` [gallium(III) nitrate]: the residual bioluminescent signal in test [1] (setting [3]) was found to be 105 ± 12%; in test [1] (setting [4]), 98.9 ± 6%; in test [1] (setting [5]) it was 10.6 ± 0.8%; in test [1] (setting [6]), 112 ± 11%; in test [1] (setting [7]) it was 3.03 ± 1.8%; in test [1] (setting [8]), 1.92 ± 1.4%.
`O=[N+]([O-])[O-].O=[N+]([O-])[O-].[Zn+2]` [zinc nitrate]: the residual bioluminescent signal in test [1] (setting [3]) worked out at 86 ± 1.9%; in test [1] (setting [4]) it was 96.8 ± 8.7%; in test [1] (setting [5]) it was 11.8 ± 2.2%; in test [1] (setting [6]) it was 85.7 ± 3.5%; in test [1] (setting [7]) it was 1.13 ± 0.12%; in test [1] (setting [8]), 14.9 ± 12%.
As to `O=[N+]([O-])[O-].[Na+]` [sodium nitrate], the residual bioluminescent signal in test [2] (setting [9]) was determined as 89.7 ± 1.5%; in test [2] (setting [10]), 96.7 ± 2.3%; in test [2] (setting [11]), 91.8 ± 4.2%; in test [2] (setting [12]) it was 93.2 ± 3.3%; in test [2] (setting [13]), 102 ± 2.5%; in test [2] (setting [14]) it was 94.1 ± 2.8%. For the same compound, the residual bioluminescent signal in test [1] (setting [3]) was 93.9 ± 5.2%; in test [1] (setting [4]), 101 ± 3.4%; in test [1] (setting [5]), 96.7 ± 2.8%; in test [1] (setting [6]), 97.6 ± 5.2%; in test [1] (setting [7]), 109 ± 7.3%; in test [1] (setting [8]), 107 ± 2.8%.
For the compound `O=[N+]([O-])[O-].[Li+]` [lithium nitrate], the residual bioluminescent signal in test [1] (setting [3]) came out at 88.6 ± 6.9%; in test [1] (setting [4]), 87.4 ± 5.8%; in test [1] (setting [5]) it was 94.2 ± 14%; in test [1] (setting [6]), 86.8 ± 1.4%; in test [1] (setting [7]) it was 97.7 ± 6.4%; in test [1] (setting [8]) it was 88.5 ± 5.5%.
As for `O=[N+]([O-])[O-].O=[N+]([O-])[O-].[Ca+2]` [calcium nitrate], the residual bioluminescent signal in test [2] (setting [9]) stood at 97.1 ± 2.3%; in test [2] (setting [10]), 96.46 ± 0.94%; in test [2] (setting [11]), 102 ± 5.5%; in test [2] (setting [12]), 97.6 ± 4.1%; in test [2] (setting [13]), 109 ± 3.1%; in test [2] (setting [14]) it was 92.6 ± 4.6%. Moreover, the residual bioluminescent signal is 83 ± 5.8% in test [1] (setting [3]); 79.9 ± 9.1% in test [1] (setting [4]); 92.3 ± 4.3% in test [1] (setting [5]); 86.7 ± 4.6% in test [1] (setting [6]); 106 ± 6.2% in test [1] (setting [7]); 19.5 ± 7.2% in test [1] (setting [8]).
Take `O=[N+]([O-])[O-].[Ag+]` [silver nitrate]: the residual bioluminescent signal in test [2] (setting [10]) was 28 ± 4.6%; in test [2] (setting [12]), 1.98 ± 0.46%; in test [2] (setting [14]), 2.05 ± 0.58%.
With `O=[N+]([O-])[O-].O=[N+]([O-])[O-].O=[N+]([O-])[O-].[Al+3]` [aluminium nitrate], the residual bioluminescent signal came out at 85.7 ± 7.3% in test [1] (setting [3]); 91.1 ± 1% in test [1] (setting [4]); 7.39 ± 0.84% in test [1] (setting [5]); 90.2 ± 1.4% in test [1] (setting [6]); 103 ± 2.5% in test [1] (setting [7]); 94.2 ± 6.2% in test [1] (setting [8]).
In the case of `O=[N+]([O-])[O-].O=[N+]([O-])[O-].[Cu+2]` [copper(II) nitrate], the residual bioluminescent signal in test [2] (setting [9]) worked out at 95.5 ± 6.9%; in test [2] (setting [10]) it was 90.4 ± 2.7%; in test [2] (setting [11]) it was 0.235 ± 0.062%; in test [2] (setting [12]), 0.732 ± 0.11%; in test [2] (setting [13]) it was 0.689 ± 0.91%; in test [2] (setting [14]) it was 0.201 ± 0.12%. The residual bioluminescent signal in test [1] (setting [3]) worked out at 99.3 ± 10%; in test [1] (setting [4]) it was 104 ± 6.5%; in test [1] (setting [5]), 0.774 ± 0.61%; in test [1] (setting [6]), 0.583 ± 0.34%; in test [1] (setting [7]), 0.774 ± 0.24%; in test [1] (setting [8]), 0.897 ± 0.62%.
For `O=[N+]([O-])[O-].O=[N+]([O-])[O-].[Pb+2]` [lead(II) nitrate], the residual bioluminescent signal in test [1] (setting [3]) stood at 102 ± 1.7%; in test [1] (setting [4]), 112 ± 8.2%; in test [1] (setting [5]), 42.9 ± 4.4%; in test [1] (setting [6]), 69.9 ± 14%; in test [1] (setting [7]), 30.2 ± 3.3%; in test [1] (setting [8]), 5.96 ± 0.97%.
